Screening data deposited in PubChem by Broad Institute.
Tgondii IFNg: inhibitors of Toxoplasma gondii growth with IFN-gamma | Toxoplasma gondii growth in IFN-gamma-treated host cells; stronger effect = lower value | activity change, negative = inhibition, % (no concentration beside the values) | 69,000 tested, 3.8% active; in the data active means activity change below about -70%, passing the limit was not always enough;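 further: host cells are HeLa cells infected with Toxoplasma gondii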
Hits are given with their value; i = inactive; ! = not active in a repeat. Only a selection was taken, and hits are over-represented in it overall.

SMILES	Tgondii IFNg
CN(C)S(=O)(=O)N1CCO[C@H]2[C@@H](OCc3cccnc3)CC[C@H]21	i
CC(C)(NC(=O)c1cccs1)C(=O)NCCSc1cn[nH]n1	i
O=C(Cn1c(=O)oc2ccccc21)N1CCCCC1CCn1cccn1 (stereo not given)	i
CCS(=O)(=O)N1CCC2(CC1)OC(=O)C(C)=C2C(=O)Nc1ccccc1Cl	i
CCCNC(=O)N1CCC2(CC1)c1cccn1-c1ccc(C)cc1N2CC	i
COC(=O)c1c(NCc2ccccc2F)c2cccc(Cl)c2[nH]c1=O	i
CC1=C(C(=O)Nc2cc(C)cc(C)c2)C2(CCN(Cc3ccccc3)CC2)OC1=O	i
Cc1cc(C)nc(Nc2n[nH]c(COc3ccc4ccccc4c3)n2)n1	i
O=C(Nc1ccc(F)cc1F)c1c(O)c2cccnc2n(-c2ccc(F)cc2)c1=O	i
Cc1cc(NC(=O)Cn2c(=O)cc(-c3nc(C4CC4)no3)c3ccccc32)ccc1F	i
Cc1ccc(NC(=O)c2c(O)c3ccccc3n(-c3ccccc3)c2=O)c(C)c1	i
CSc1cccc(NC(=O)c2nnn(Cc3nc(-c4cccc(Cl)c4)oc3C)c2C)c1	i
NC(N)=N/N=C/c1ccc(OS(=O)(=O)c2ccccc2)cc1	-76.8
Cn1cc(CN2CCCC2c2cncc(Nc3ccccn3)n2)c2cc(F)ccc21 (stereo not given)	-99.7
CC(C)C(C)NC(=O)c1ncn2c1CN(CC1CC1)S(=O)(=O)c1ccccc1-2 (stereo not given)	i
Cn1cnc2c1C(C(=O)O)CN(C(=O)c1ccc3c(c1)OCO3)C2 (stereo not given)	i
CCc1c(C)sc2c1CCN(Cc1nc(-c3ccccc3C)oc1C)C2c1ccccc1 (stereo not given)	i
O=C(O)CSCCCC(=O)Nc1ccc(Br)cc1	i
Cn1cc(C(CNC(=O)Nc2ccccc2Cl)c2cccnc2)c2ccccc21 (stereo not given)	i
Cc1ccc(C(=O)Nc2ccc3c(c2)CCC(=O)N3CC(C)C)c(C)c1	i
Cc1ccc(C2(O)CCN(C(=O)c3n[nH]c4c3CCC4)CC2)nc1	i
Cc1cc(CN2CCN(c3c(Br)cnc4nc(-c5ccc(N6CCN(C)CC6)cc5)[nH]c34)CC2)no1	-74
CCO[C@H]1CN(S(=O)(=O)c2cccnc2)[C@H]2CCCO[C@@H]12	i
CC(NC(=O)c1c(O)c2cccnc2n(-c2cccc(F)c2)c1=O)c1ccccc1 (stereo not given)	-109
Cc1oc(-c2ccccc2)nc1Cc1noc(-c2cccnc2)n1	-86.8
SMILES	Tgondii IFNg
CC1CCN(c2ncnc3c2cnn3CC(=O)Nc2ccccc2)CC1	i
Cc1nc(CN2CCC3(C2)CN(CC2CCOCC2)C3)cs1	i
COc1cccc(-c2nc3c(s2)CN(S(=O)(=O)c2ccc(C)cc2)CC3)c1	i
CCCc1ncc(-c2ccc(OCC)c(OCC)c2)[nH]1	i
Cc1ccc(-c2nnc(-c3nc(NCCC4=CCCCC4)c4ccccc4n3)o2)cc1	i
Cc1oc(-c2ccccc2)nc1CN1C(=O)CSc2ccc(S(=O)(=O)N3CCOCC3)cc21	i
CCc1ccc(Nc2nc(C(=O)NC3CCCC3)nc3ccccc23)cc1	i
O=C(NCc1ccc(N2CCCC2=O)cc1)c1cccc(Cl)c1	i
Cc1cc(F)ccc1NC(=O)c1c(O)c2ccccc2n(-c2ccccc2)c1=O	i
COCCN1CCN(C(=O)N2CCOCC2)Cc2ccc(C)nc21	i
COc1cc([C@@H]2Oc3c(O)cc([C@H]4Oc5cc(O)cc(O)c5C(=O)[C@@H]4O)cc3[C@H]2CO)ccc1O	i
CC(Nc1ccc(-c2nccn2C)nn1)c1ccccc1 (stereo not given)	i
FC(F)(F)c1ccccc1-n1ccnc1	i
CCOc1ccccc1-c1noc(-c2nnn(Cc3nc(-c4ccc(C)cc4)oc3C)c2C)n1	i
O=C(/C=C/c1ccccc1)c1ccc(O)cc1O	i
COc1ccc(-c2nc3c(s2)CN(S(=O)(=O)c2ccc(F)cc2F)CC3)cc1	-95
O=C(O)CCC(=O)N1C2CCC1CN(Cc1cccs1)C2	i
Cc1ccc2c(c1)NC1(CCN(C(=O)CCc3ccccc3)CC1)c1cccn1-2	i
COc1ccccc1C(=O)Nc1cc2cc(Br)ccc2oc1=O	i
COc1ccc(-n2ncc(NC(=O)Nc3ccc(OC(F)(F)F)cc3)c2C)cc1	i
O=c1c(O)cccc2cc(O)c(O)c(O)c12	i
Cc1ccc2c(c1C)-n1cccc1C1(CCN(S(=O)(=O)c3cccc(Cl)c3)CC1)N2	i
CCOc1cc(CCC(=O)N2CCCc3c(Cl)cc(Cl)c(O)c32)on1	-87.4
C[C@@H]1COC(Nc2ccc3ncnc(Nc4ccc(OCc5nccs5)c(Cl)c4)c3c2)=N1	-73
O=C(CSc1nnc(CNc2ccc(F)cc2)o1)N1CCc2ccccc2C1	-81.0
SMILES	Tgondii IFNg
O=c1c(O)c(-c2ccccc2)oc2cc(O)cc(O)c12	i
COc1cc(N2CCC(N(C)C)CC2)ccc1Nc1ncc(Cl)c(Nc2ccccc2P(C)(C)=O)n1	-73.7
Cc1cc(C)nc(CN2CCC(=O)N(Cc3ccc(F)cc3)C(C(C)C)C2)n1 (stereo not given)	i
CNCC[C@@H](Oc1ccccc1C)c1ccccc1	i
CC(C)CN1C[C@@H]2CC[C@@]3(N=C(c4ccccc4)NC3=O)[C@@H]2C1	i
N#Cc1cc(I)c(O)c([N+](=O)[O-])c1	i
C[C@@H]1CN([C@@H](C)CO)S(=O)(=O)c2ccc(C#CC3(O)CCCC3)cc2O[C@H]1CN(C)C(=O)Nc1cccc(F)c1	-92
CN1CCN(CCC(=O)NC(c2ccc(Cl)cc2)c2cccnc2)CC1 (stereo not given)	i
CCCc1nc(C(=O)NCc2nnc(-c3ccccc3)o2)cs1	i
CC(=O)N(C)Cc1nc2ccccc2n1CCCCOc1ccccc1Cl	i
C[C@H](Oc1cc(-c2cnn(C3CCNCC3)c2)cnc1N)c1c(Cl)ccc(F)c1Cl	i
COc1cccc2c1OCC(C(=O)NCc1noc(-c3ccc(Cl)cc3)n1)C2 (stereo not given)	i
Cc1ccc(CN2CCc3nc(N4CCOCC4)nc(NC(C)C)c3C2)s1	-98.0
Cc1cccc(N2CC3(CCN(C(=O)c4cnc5ccccc5c4)C3)CC2=O)c1 (stereo not given)	i
CC(C)C(=O)N1CC2CN(C(=O)c3cscn3)CC2C1 (stereo not given)	i
COc1ccc(CNC(=O)Cn2ncc3c(N4CCCCCC4)ncnc32)cc1	i
CO[C@H]1CN(C)C(=O)c2ccc(NC(=O)c3cccc(F)c3)cc2OC[C@@H](C)NC[C@@H]1C	i
Cn1cnc(S(=O)(=O)N2CCCC(N)CC2)c1 (stereo not given)	i
CCN1c2cc(C)ccc2-n2cccc2C12CCN(C(=O)Nc1ccc(F)cc1)CC2	-95.9
O=C(c1cccs1)N1CC[C@H]2[C@@H]1CCN2CC1CCOCC1	i
COCC1CN(C(=O)N2CCCC2)Cc2cnn(C)c21 (stereo not given)	i
O=C(NCc1cc(Cl)c2c(c1)OCCCO2)c1cccc(Nc2ncccn2)c1	-71.3
Cc1nc(-n2cnnc2)ccc1-c1ccnc2c1ccn2C	-97
COc1ccc(OC)c(Nc2ncnc3ccc(Br)cc23)c1	i
CN(C)C(=O)CN1CCN(C(=O)C2CC(=O)N(c3cccc(F)c3)C2)CC1 (stereo not given)	i
O=C(N/N=C/c1ccc([N+](=O)[O-])o1)c1ccc(O)cc1	-81!
CCCNC(=O)N(C)C[C@@H]1Oc2cc(C#C[C@@H](C)O)ccc2S(=O)(=O)N([C@H](C)CO)C[C@@H]1C	i
CC(=O)NCc1csc(C2CCCN(S(=O)(=O)c3cccc(Cl)c3C)C2)n1 (stereo not given)	i
CCCCCOc1ccc(C(=O)c2ccccc2)cc1	i
